High-throughput results (PubChem BioAssay)
Hits are enriched below; roughly 7.3% of the tested compounds scored in any of these assays.
Rab9 prom act: qHTS Assay for Rab9 Promoter Activators; 320,000 compounds, 2.8% hits; Huh7 Rab9 promoter-luciferase reporter, luminescence, 24 h; Potency, µM (highest dose often 9.22 µM), for inactives: top-dose activation, negative = inhibition, hits mostly activators; note: % of control where 0% means no effect; nearly all actives have a fitted effect of over 60% in size
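Quantitative HTS format; Huh7 Rab9-luciferase reporter cells (1500/well) receive compound 2 h post-plating, incubate 24 h at 37 °C, then get luciferase reagent for 10 min before luminescence reading.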
FLuc modulator: qHTS profiling assay for firefly luciferase inhibitor/activator using purifed enzyme and Km concentrations of substrates (counterscreen for miR-21 project) | Luciferin 4-monooxygenase (Photinus pyralis), P08659 | purified FLuc, Km substrates, luminescence inhibition | Potency, µM (top dose mostly 57.5 µM), without a hit: top-dose activity change, negative = inhibition, usual class: inhibitors | 360,000 compounds, 6.9% hits | AID 588342, 2011;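 note: plate controls were vehicle for no effect and reference inhibitor for full effect; nearly all actives have a fitted effect of over 55% in size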
Target sequence (P08659 whole entry, looked up): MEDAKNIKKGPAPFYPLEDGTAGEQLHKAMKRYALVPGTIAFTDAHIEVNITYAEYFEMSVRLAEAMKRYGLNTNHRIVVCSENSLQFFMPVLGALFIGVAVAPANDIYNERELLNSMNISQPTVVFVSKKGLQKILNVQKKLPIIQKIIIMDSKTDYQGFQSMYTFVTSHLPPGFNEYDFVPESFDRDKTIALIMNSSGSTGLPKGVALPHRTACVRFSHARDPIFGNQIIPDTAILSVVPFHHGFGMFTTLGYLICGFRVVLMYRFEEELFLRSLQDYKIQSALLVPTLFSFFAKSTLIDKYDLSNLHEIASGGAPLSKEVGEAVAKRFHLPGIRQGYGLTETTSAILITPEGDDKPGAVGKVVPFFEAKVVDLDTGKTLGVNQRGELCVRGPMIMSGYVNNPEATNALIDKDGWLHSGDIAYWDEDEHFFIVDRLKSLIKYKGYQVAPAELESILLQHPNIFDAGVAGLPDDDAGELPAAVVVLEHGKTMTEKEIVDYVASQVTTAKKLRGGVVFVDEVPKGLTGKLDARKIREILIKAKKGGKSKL
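Biochemical qHTS of compounds, final roughly 60 µM downward over six points, against 10 nM purified firefly luciferase using Km concentrations of substrates (10 uM D-luciferin, 10 uM ATP) in Tris acetate pH 7.5 buffer; luminescence output.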
SMN2 splice up: qHTS Assay for Enhancers of SMN2 Splice Variant Expression. Potency, µM (titrated, usually from 46.1 µM), without a hit: at the highest dose activity change, positive = activation, most hits filed as activators. HEK293 SMN2-luciferase splicing reporter, luminescence, 30-36 h. 210,000 compounds, 2.8% hits; note: % of control where 0% means no effect; nearly all actives have a fitted effect of over 55% in size
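qHTS luciferase splicing reporter: luminescence rises when SMN2 exon 7 is included in transfected HEK293 cells. Compound exposure lasted 30-36 h at 37C, with 4.5 mM final sodium butyrate as control, followed by a ONE-Glo read.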
ELG1 genotox: qHTS screen for small molecules that induce genotoxicity in human embryonic kidney (HEK293T) cells expressing luciferase-tagged ELG1; HEK293T ELG1-luciferase reporter, luminescence, 16 h; Potency, µM (highest dose often 46 µM), without a hit: at the top dose activity change, positive = activation, actives largely listed as activators; 330,000 compounds, 1.3% hits; AID 504466, 2011; note: % of control where 0% means no effect; nearly all actives have a fitted effect of over 60% in size
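HEK293T cells expressing luciferase-tagged ELG1 were exposed to compound or DMSO vehicle for 16 hr at 37 °C and 5% CO2. Luciferase activity was then measured with ONE-Glo after 30 min at room temperature.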
NPC1 prom act: qHTS Assay for NPC1 Promoter Activators | Huh7 NPC1 promoter luciferase reporter, 24 h | Potency, µM (titrated, usually from 9.22 µM), for the others: top-dose activation, hits mostly activators | 320,000 compounds, 2.4% hits; note: % of control where 0% means no effect; nearly all actives have a fitted effect of over 60% in size
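Huh7 cells stably carrying NPC1 promoter–luciferase, plated in Opti-MEM with 10% FBS for 2 h, were exposed to compound in DMSO for 24 h at 37 °C; luciferase reagent was added for 10 min and luminescence read.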
uPA generation: qHTS for Inhibitors of Cell Surface uPA Generation. 330,000 compounds, 0.31% hits. Potency, µM (series often up to 38.3 µM), for inactives: at the top dose activity change, negative = inhibition, usual class: inhibitors. cell surface uPA generation assay, qHTS; active = well fitted inhibition curve with a large enough effect; inconclusive = small, poorly fitted or top-dose-only effect; inactive = no such curve, though single readings can be large or run the other way; tested in mouse RAW 264.7 cells; note: % is set by controls: 0 for no effect and ±100 for the full control effect; nearly all actives have a fitted effect of over 55% in size
* marks the source's active call; other numbers are inactive results; u = inconclusive; x = no result given; [ ] = dose if it differs, or a comment. Unless noted, calls come from the whole dose curve; as a rule, active = well fitted curve in the direction sought with a large enough effect; inconclusive = small, poorly fitted or top-dose-only effect, or another doubt; inactive = no such curve, though single readings can be large; an effect the other way counts as inactive or inconclusive. Potency is the fitted concentration of half-maximal effect.

SMILES	Rab9 prom act	FLuc modulator	SMN2 splice up	ELG1 genotox	NPC1 prom act	uPA generation
COc1ccc(-n2ncc3c2ncn2nc(COc4ccc(Cl)cc4)nc32)cc1	x	1.0%	1.8%	x	x	x
COc1ccccc1OCc1nc2ccccc2[nH]1	2µM*	10.7µM*	11.2µM*	u	2.51µM*	3.5%
O=C(NCc1ccccn1)c1cn(-c2ccccc2)nc1-c1ccc(Cl)cc1	-5.1%	19µM*	12.3%	0.3%	-1.9%	1.3%
Cc1sc(N/N=C/c2cccs2)nc1-c1ccccc1	u	10.7µM*	-18.8%	u	18.2%	6.6%
COc1cc(NC(=O)c2ccc(C)cc2)c(OC)cc1NC(=O)CN1CCCCC1	20.8%	19µM*	-1.1%	-4.8%	23.4%	-2.5%
Cc1ccccc1NS(=O)(=O)c1nnc(NC(=O)c2ccc(Br)cc2)s1	-4.6%	-16.5%	x	-0.7%	-3.6%	-7.9%
OCC1CCCN(C(=S)NCCc2ccccc2)C1 (configuration not stated)	u	16.9µM*	u	u	3.16µM*	-3.2%
CC(=O)CSc1nc2ccc(Nc3nc(N4CCOCC4)nc(N4CCOCC4)n3)cc2s1	-7.2%	-0.2%	25.1µM*	-7.8%	-0.2%	-9.5%
CCCc1cc2c(=O)c(-c3ccccn3)coc2cc1OC	1.58µM*	4.78µM*	u	u	2µM*	-9.6%
FC(F)(F)c1ccc(-c2csc(-c3ccno3)n2)cc1	18.0%	26.9µM*	x	-1.1%	10.7%	u
Cc1cccc(OCCn2nnc3ccccc32)c1C	26.6%	16.9µM*	x	u	u	-3.7%
CCN(Cc1nc2cc(OC)c(OC)cc2c(=O)[nH]1)C(=O)c1ccc(S(=O)(=O)N(C)C)cc1	-3.0%	-7.1%	-21.1%	-12.2%	1.9%	-2.3%
COC(=O)c1cccc(NC(=O)c2nsc3ccccc23)c1	x	0.953µM*	u	x	x	x
O=C(Nc1cccc(NC(=O)c2ccco2)c1)c1ccc2c(c1)OCCO2	13.1%	9.53µM*	19.8%	-0.4%	3.6%	-4.4%
Cc1ccc(NC(=O)c2ccc(C(C)(C)C)cc2)cc1[N+](=O)[O-]	u	6.01µM*	15.2%	u	u	4.0%
O=S(=O)(c1ccccc1)n1nc(-c2ccco2)nc1NCc1ccccc1	x	1.4%	u	x	x	x
CCOC(=O)Cc1csc(NC(=O)Nc2ccc(OC(F)(F)F)cc2)n1	-12.9%	2.39µM*	x	-6.9%	-0.7%	-20.7%
NC(=O)c1cc(-c2csc(-c3cccnc3)n2)ccc1O	3.7%	u	x	3.6%	24.3%	3.1%
COc1ccc2cc(C(=O)NCc3ccco3)c(=O)oc2c1	u	6.01µM*	26.8%	5.8µM*	u	2.7%
Cc1ccc(NC(=O)C(Cc2ccccc2)n2cccc2)c(C)c1 (configuration not stated)	x	-18.3%	-10.8%	x	x	x
Cc1cccc(Cn2cnc3c(cnn3-c3ccc(Cl)cc3)c2=O)c1	x	-0.1%	-1.4%	x	x	x
O=C(N/N=C(\c1ccccc1)c1cccnc1)c1ccc(O)cc1	2.4%	1.0%	x	1.0%	1.3%	4.4%
O=C1C=CC(=C(c2ccc(O)cc2)c2ccc(O)cc2)C=C1	-38.9%	x	-75.8%	-10.4%	-34.9%	2µM*
CC(C)CCNC(=O)c1ccc(Cn2c(=S)[nH]c3ccccc3c2=O)cc1	-2.1%	2.8%	x	8.3%	2.5%	1.3%
O=C(O)c1ccc(-c2nc3ccccc3[nH]2)cc1	-10.5%	15.1µM*	14.3%	2.1%	-1.6%	0.8%
SMILES	Rab9 prom act	FLuc modulator	SMN2 splice up	ELG1 genotox	NPC1 prom act	uPA generation
CC(=O)N1c2ccccc2CC1C(=O)N1CCN(c2cc(Cl)ccc2C)CC1 (configuration not stated)	x	2.5%	x	x	x	x
C=CCN1C(=O)/C(=C2\SC(N3CCOCC3)=NC2=O)c2cc(Br)ccc21	-3.1%	-14.3%	10.8%	-5.9%	-0.6%	-1.5%
Cc1ccc(NC(=O)c2ccc3ccccc3n2)cc1S(=O)(=O)N(C)C	2.82µM*	4.26µM*	22.4µM*	u	u	1.4%
CC1SCC(NC(=O)c2ccccc2Cl)CS1 (configuration not stated)	4.47µM*	16.9µM*	x	u	u	-10.0%
O=C1NC(=S)S/C1=C\c1coc2ccccc2c1=O	u	19µM*	2.0%	7.8%	4.9%	-9.9%
O=C(OCc1nc2ccccc2s1)c1ccc([N+](=O)[O-])o1	-1.6%	-10.4%	x	-5.4%	-6.0%	-5.6%
COc1ccccc1CCC(=O)Nc1nc2ccccc2[nH]1	u	13.5µM*	12.6µM*	u	u	-6.1%
Cc1cc(C(=O)CSc2nnnn2C)c(C)n1C1CC1	2.82µM*	u	10µM*	u	u	-3.6%
COc1ccc(-n2nc(C(=O)NCC(=O)N3CCN(Cc4ccccc4)CC3)c3ccccc3c2=O)c(OC)c1	-0.3%	u	x	0.6%	-0.1%	3.2%
O=C(/C=C/c1cc2ccccc2o1)c1ccccc1O	u	2.39µM*	x	u	u	-3.3%
CCOC(=O)CSc1ccc(-c2nc3ccccc3[nH]2)cn1	-1.7%	12µM*	x	-0.1%	-0.9%	4.6%
O=C(Nc1ccc(CN2CCCCC2)cc1)c1sc2ccccc2c1Cl	15.1%	13.5µM*	x	13.0%	25.2%	-8.4%
Cc1ccccc1Nc1nnc(SCC(=O)NCc2ccco2)s1	3.5%	3.4%	5.9%	-0.2%	1.4%	0.6%
N#Cc1ccc(C(=O)NC2=NCCS2)cc1	u	u	x	15.6%	u	10.4%
Cc1ccc(-c2csc(NC(=O)c3cccc(C)c3)c2C(=O)O)cc1	x	x	x	x	x	-22.4%
CCc1ccc(/C=N/NC(=O)Cc2ccc(OC)c(OC)c2)s1	-9.9%	-2.5%	x	-5.8%	0.4%	-1.3%
CCCCn1nc(NC(=O)CCC)c2cc3cc(OC)ccc3nc21	4.1%	-2.5%	x	7.0%	19.9%	9.8%
Cc1ccc(C)c(Cn2nnc(C(=O)Nc3ccc4c(c3)OCCO4)c2N)c1	u	u	x	4.4%	u	u
CC1CCc2c(sc3ncnc(NCc4cccnc4)c23)C1 (configuration not stated)	-7.9%	26.9µM*	29.3%	-0.4%	5.9%	-22.7%
CCc1cc(=O)oc2cc(OCC(=O)NCC3CCC(C(=O)O)CC3)ccc12 (configuration not stated)	-2.4%	6.7%	x	-1.1%	0.5%	-1.0%
O=C(NCc1ccco1)C1OCCc2ccccc21 (configuration not stated)	-3.0%	-0.4%	-6.9%	-1.1%	-2.4%	3.9%
Cc1c(CCC(=O)N2CCC(C(=O)O)(c3ccccc3)CC2)c(=O)oc2cc3oc4c(c3cc12)CCCC4	4.2%	13.5µM*	x	8.8%	12.1%	6.1%
